In PubChem BioAssay AID1159580 (chemical genetic matrix, 2015):
Values joined by “and” are separate entries in the source; they are usually repeats but may differ in a detail not shown here. Equal values may be shown once. The campaign covered roughly 5,500 compounds. About 2,000 (36%) were called active. Not shown: some 18% with an inconclusive outcome. Rule as the data show it: active = normalized growth mostly below about 0.91 (no sharp cut-off); inconclusive = no clear call, values can overlap the other calls; inactive = mostly above about 0.92. The list shows a part of the results.

Assay: chemical genetic growth profiling, strain panel (AID 1159580);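 also: tested at 20 µM; growth read once vehicle control cultures reached saturation at 30 °C; 1 = growth at the plate median or of vehicle wells; lower values mean less growth of the strain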
Conditions: S. cerevisiae deletion strains, growth OD

Measured: normalized growth

CC(NCCC(c1ccccc1)c1ccccc1)c1ccccc1 (configuration not stated)
active: locus YAL021C, strain ccr4, stronger effect = lower value 0.592 | locus YAL026C, strain drs2, stronger effect = lower value 0.47 | locus YBR021W, strain FUR4, stronger effect = lower value 0.447 | locus YBR023C, strain chs3, stronger effect = lower value 0.799 | locus YBR279W, strain paf1, stronger effect = lower value 0.893 | locus YDR069C, strain doa4, stronger effect = lower value 0.57 | locus YDR195W, strain ref2 1.28 [resistant] | locus YDR388W, stronger effect = lower value 0.328 | locus YER015W, strain faa2, stronger effect = lower value 0.9 | locus YFR010W, strain ubp6, stronger effect = lower value 0.559 | locus YGL253W, strain hxk2, stronger effect = lower value 0.868 | locus YGR135W, strain pre9, stronger effect = lower value 0.832 | locus YGR229C, strain SMI1, stronger effect = lower value 0.623 | locus YGR252W, strain gcn5, stronger effect = lower value 0.679 | locus YHR013C, strain ard1, stronger effect = lower value 0.655 | locus YHR142W, strain chs7, stronger effect = lower value 0.802 | locus YJL095W, strain BCK1 (second series), stronger effect = lower value 0.901
inactive: locus YAL013W, strain DEP1, stronger effect = lower value 0.925 | locus YAL030W, strain snc1, stronger effect = lower value 0.992 | locus YBL061C, strain skt5, stronger effect = lower value 0.934 | locus YBR009C, strain hhf1, stronger effect = lower value 0.953 | locus YBR171W, strain sec66, stronger effect = lower value 1 | locus YBR229C, strain ROT2, stronger effect = lower value 0.946 | locus YBR231C, strain swc5, stronger effect = lower value 0.944 | locus YCL011C, strain gbp2, stronger effect = lower value 0.97 | locus YCL016C, strain dcc1, stronger effect = lower value 0.964 | locus YCL029C, strain bik1, stronger effect = lower value 0.975 | locus YCL061C, strain MRC1, stronger effect = lower value 1.02 | locus YCL069W, strain vba3, stronger effect = lower value 1.01 | locus YCR088W, strain abp1, stronger effect = lower value 1.02 | locus YDL005C, strain med2, stronger effect = lower value 1.03 | locus YDL035C, strain GPR1, stronger effect = lower value 0.908 | locus YDL040C, strain nat1, stronger effect = lower value 0.991 | locus YDL074C, strain BRE1, stronger effect = lower value 0.831 | locus YDL101C, strain DUN1, stronger effect = lower value 0.971 | locus YDL134C, strain PPH21, stronger effect = lower value 0.968 | locus YDL185W, strain tfp1, stronger effect = lower value 0.959 | locus YDL192W, strain arf1, stronger effect = lower value 0.985 | locus YDR001C, strain nth1, stronger effect = lower value 1.01 | locus YDR101C, strain arx1, stronger effect = lower value 0.994 | locus YDR137W, strain rgp1, stronger effect = lower value 0.981 | locus YDR150W, strain NUM1, stronger effect = lower value 0.97 | locus YDR159W, strain sac3, stronger effect = lower value 1.09 | locus YDR162C, strain NBP2, stronger effect = lower value 0.936 | locus YDR297W, strain sur2, stronger effect = lower value 1.01 | locus YDR318W, strain mcm21, stronger effect = lower value 0.952 | locus YDR334W, strain swr1, stronger effect = lower value 1.01 | locus YDR335W, strain msn5, stronger effect = lower value 1 | locus YDR392W, strain spt3, stronger effect = lower value 0.93 | locus YDR502C, strain sam2, stronger effect = lower value 0.964 | locus YEL003W, strain gim4, stronger effect = lower value 0.988 | locus YEL037C, strain rad23, stronger effect = lower value 0.98 | locus YEL061C, strain CIN8 (second series), stronger effect = lower value 1 | locus YEL061C, strain CIN8, stronger effect = lower value 0.987 | locus YER016W, strain bim1, stronger effect = lower value 1 | locus YER110C, stronger effect = lower value 0.978 | locus YER111C, strain swi4, stronger effect = lower value 1.01 | locus YER155C, strain BEM2 (second series), stronger effect = lower value 0.978 | locus YER155C, strain BEM2, stronger effect = lower value 0.999 | locus YER167W, strain BCK2, stronger effect = lower value 0.964 | locus YGL078C, strain dbp3, stronger effect = lower value 0.977 | locus YGL086W, strain mad1, stronger effect = lower value 0.96 | locus YGL167C, strain pmr1, stronger effect = lower value 1.01 | locus YGL173C, strain kem1, stronger effect = lower value 0.971 | locus YGL227W, strain vid30, stronger effect = lower value 1 | locus YGL240W, strain doc1, stronger effect = lower value 1.05 | locus YGL248W, strain PDE1, stronger effect = lower value 0.979 | locus YGR078C, strain PAC10, stronger effect = lower value 0.909 | locus YHR027C, strain rpn1, stronger effect = lower value 0.944 | locus YHR030C, strain SLT2, stronger effect = lower value 0.974 and 0.983 | locus YHR079C, strain IRE1 (second series), stronger effect = lower value 0.99 | locus YHR079C, strain IRE1, stronger effect = lower value 0.982 | locus YHR094C, strain hxt1, stronger effect = lower value 0.991 | locus YHR129C, strain ARP1, stronger effect = lower value 0.974 | locus YHR200W, strain rpn10, stronger effect = lower value 0.99 | locus YIL066C, strain RNR3, stronger effect = lower value 0.948 | locus YIL073C, strain SPO22, stronger effect = lower value 1.14 | locus YIL125W, strain kgd1, stronger effect = lower value 0.989 | locus YIR030C, strain dcg1, stronger effect = lower value 0.978 | locus YJL092W, strain hpr5, stronger effect = lower value 0.986 | locus YJL095W, strain BCK1, stronger effect = lower value 0.824 and 0.989 | locus YJL115W, strain asf1, stronger effect = lower value 1 | locus YJL129C, strain trk1, stronger effect = lower value 1 | locus YJL134W, strain LCB3, stronger effect = lower value 0.988 | locus YJL154C, strain vps35, stronger effect = lower value 0.998 | locus YJL164C, strain tpk1, stronger effect = lower value 0.922 | locus YJL166W, strain qcr8, stronger effect = lower value 0.914 | locus YJL168C, strain set2, stronger effect = lower value 0.991 | locus YJL187C, strain SWE1 (second series), stronger effect = lower value 0.931 | locus YJL187C, strain SWE1, stronger effect = lower value 0.978 | locus YJR043C, strain POL32, stronger effect = lower value 1 | locus YJR066W, strain TOR1, stronger effect = lower value 0.903
